Assay results taken from PubChem BioAssay (NCATS).
Inconclusive results are not listed. A call without a number means that no potency is given here. Calls of active or inactive are those of the source. Calls come from the whole dose curve; as a rule, active = well fitted inhibition curve with a large enough effect; inconclusive = small, poorly fitted or top-dose-only effect; inactive = flat fitted curve, though single readings scatter.

Tested on: MKL-1
Assay: qHTS assay to identify novel small-molecules to repurpose for Merkel cell carcinoma treatment (AID 1296009); note: nearly all actives have a fitted effect of over 60% in size
Details: MCC and control cell lines, CellTiter-Glo viability, 72 h; series mostly up to 46 µM
Outline: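 72 hr, 37 degree celsius; NPC 8-pt / MIPE 11-pt dose response; compound pinned in DMSO; CellTiter-Glo, 10 min RT, luminescence; normalized to no-cell and DMSO controls.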
Potency is the fitted concentration of half-maximal effect.

| SMILES | Potency |
| --- | --- |
| COc1cccc2c(NCc3ccccc3)nc(-n3c(N)nc4ccccc43)nc12 | 9.35 µM (active) |
| COC(=O)[C@]12CCC(C)(C)C[C@@H]1[C@@H]1C(=O)C=C3[C@@]4(C)C=C(C#N)C(=O)C(C)(C)[C@@H]4CC[C@@]3(C)[C@]1(C)CC2 | inactive |
| CCCCCCCCCC(=O)N[C@@H](Cc1c[nH]c2ccccc12)C(=O)N[C@H](CC(N)=O)C(=O)N[C@@H](CC(=O)O)C(=O)N[C@@H]1C(=O)NCC(=O)N[C@@H](CCCN)C(=O)N[C@@H](CC(=O)O)C(=O)N[C@H](C)C(=O)N[C@@H](CC(=O)O)C(=O)NCC(=O)N[C@H](CO)C(=O)N[C@@H]([C@@H](C)CC(=O)O)C(=O)N[C@@H](CC(=O)c2ccccc2N)C(=O)O[C@@H]1C | inactive |
| COc1c(OCCCN2CCOCC2)ccc2c3n(c(=NC(=O)c4cnc(N)nc4)nc12)CCN3 | inactive |
| CCC1=C[C@@H]2CN(C1)Cc1c([nH]c3ccccc13)[C@@](C(=O)OC)(c1cc3c(cc1OC)N(C)[C@@H]1[C@@](O)(C(=O)OC)[C@H](OC(C)=O)[C@]4(CC)C=CCN5CC[C@]31[C@@H]54)C2 | 0.0118 µM (active) |
| c1cc(-c2cnn3cc(-c4ccc(OCCN5CCCCC5)cc4)cnc23)ccn1 | 11.8 µM (active) |
| O=C(O)c1ccc2c(c1)nc(Nc1cccc(Cl)c1)c1ccncc12 | inactive |
| COC(=O)C[C@](O)(CCCC(C)(C)O)C(=O)O[C@@H]1C(OC)=C[C@]23CCCN2CCc2cc4c(cc2[C@H]13)OCO4 | inactive |
| CN1CCN(c2cc(C(=O)Nc3ccc4c(c3)-c3c(c(C(N)=O)nn3-c3ccc(F)cc3)CC4)c(Cl)cn2)CC1 | 26.4 µM (active) |
